± gives the standard deviation.

The first assay relates to RAW-Dual (murine macrophage reporter line). Put plainly: NF-kB reporter (SEAP) activity fold change vs agonist alone; higher = enhanced NF-kB activity. The note with it: modulator concentration 10 µM; agonist: CpG ODN 1826 0.5 ug/mL. The procedure, abridged: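 RAW-Dual murine macrophage reporter cells were plated at 50 000 per well in 384-well plates, pin-transferred compound to 10 μM final, and pre-incubated for 1 hour at 37 °C before a PRR agonist was added and the cells incubated overnight. NF-κB activity was read from supernatant SEAP with QUANTI-Blue at 620 nm absorbance, and IRF activity from Lucia luciferase with QUANTI-Luc by luminescence. Each signal was expressed as fold change by dividing by the mean agonist-only control on the same plate. Two replicate plates were averaged, with errors obtained by propagation.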
In the case of `Nc1nc(=O)n([C@@H]2CS[C@H](CO)O2)cc1F`, the NF-kB reporter turned out to be 1.59 ± 0.24.
In the case of `C1=C(c2ccccc2)Nc2nnnn2C1c1ccccc1` (stereo not given), the NF-kB reporter came to 0.951 ± 0.076.
For `CCN(Cc1ccncc1)C(=O)C(CO)c1ccccc1` (stereo not given), the NF-kB reporter worked out at 0.998 ± 0.087.
The same measure, in the same setting: the value for `CCN(CC)c1ccc(C=NNC(=O)c2ccc(O)cc2)c(O)c1` was 2.52 ± 0.2; that for `CC(C(=O)O)c1ccc(C(=O)c2cccs2)cc1` (stereo not given) was 1.17 ± 0.17; that for `O=C(Oc1ccc2ccccc2c1)c1ccccc1` was 0.981 ± 0.055.
Take `CN1CCN(C(CNC(=O)c2ccccc2Br)c2ccc(F)cc2)CC1` (stereo not given): the NF-kB reporter was found to be 0.878 ± 0.047.
On to `O=C(O)CSCC(=O)NC1CCSC1=O` (stereo not given), for which the NF-kB reporter was determined as 0.824 ± 0.065.
For the molecule `COc1ccc(C2CC(=O)C(=Cc3c[nH]c4ccccc34)C(=O)C2)cc1` (stereo not given), the NF-kB reporter turned out to be 0.91 ± 0.055.
`O=C(NC(=S)Nc1ccccc1C(F)(F)F)c1cccc(I)c1`: the NF-kB reporter stood at 0.927 ± 0.088.
On the same count and under the same terms, the value for `CC(=O)N1CCC(C(=O)NCc2cccnc2-c2cnn(C)c2)CC1` was 1.02 ± 0.11; that for `Nc1cccc(O)c1` was 0.98 ± 0.099.
For `Cc1cccc(C(=O)N2N=C(c3ccccc3)CC2(O)C(F)(F)F)c1` (stereo not given), the NF-kB reporter was determined as 1.29 ± 0.1.
For `O=C(O[C@H]1C[C@H]2CC3C[C@@H](C1)N2CC3=O)c1c[nH]c2ccccc12`, the NF-kB reporter was 0.524 ± 0.055.
On to `CC1=NN(c2ccc(C(=O)O)cc2)C(=O)C1=Cc1ccc(-c2cc(C)c(C)cc2[N+](=O)[O-])o1`, for which the NF-kB reporter is 0.951 ± 0.057.
For `Cl.Cl.Fc1ccc(C(c2ccc(F)cc2)N2CCN(CC=Cc3ccccc3)CC2)cc1`, the NF-kB reporter was determined as 0.834 ± 0.063.
Same read-out and setting: under `Cc1ccc(C(=O)NC(=Cc2ccccc2)C(=O)NCCCn2ccnc2)cc1` stands 0.949 ± 0.077; under `Cc1cc(C(=O)N2CCC(Oc3cccc4cccnc34)CC2)n(C)n1`, 0.994 ± 0.3.
Same read-out and setting: under `COc1cc2ccc(=O)oc2cc1O` stands 1.04 ± 0.31; under `COc1ccc(C(=O)Nc2cc(C)nc3c(C)cc(C)cc23)cc1OC`, 0.763 ± 0.18; under `O=c1n(CCNS(=O)(=O)Cc2ccccc2)nc(C2CC2)n1-c1ccccc1`, 1.03 ± 0.052.
As for `O=[N+]([O-])c1ccc(OCC(O)CN2CCN(c3ccccc3)CC2)cc1` (stereo not given), the NF-kB reporter is 0.91 ± 0.072.
Still for that read-out and setting: the value for `CCc1ccccc1Nc1nc(-c2sc(NC(C)=O)nc2C)cs1` was 0.65 ± 0.1; that for `COc1cc2c(cc1Cc1cccc(Cl)c1F)c(=O)c(C(=O)O)cn2[C@H](CO)C(C)C` was 0.941 ± 0.14; that for `NC(=O)c1ncn(C2OC(CO)C(O)C2O)c1O` (stereo not given) was 0.931 ± 0.076.
Take `CCOC(=O)C1=C(C)NC(C)=C(C(=O)OC)C1c1ccc(C)cc1` (stereo not given): the NF-kB reporter came out at 0.782 ± 0.069.
For the molecule `CN1CCN(C2=C(Cl)C(=O)N(c3ccc(Cl)c(Cl)c3)C2=O)CC1`, the NF-kB reporter came to 0.902 ± 0.11.
Consider `CCC1(C)CC(CCN)(c2ccc(C)cc2)CCO1` (stereo not given), for which the NF-kB reporter worked out at 0.826 ± 0.053.
Consider `Cc1ccc(NC(Nc2ccc(C)cc2)=C(C(Cl)=C(Cl)Cl)[N+](=O)[O-])cc1`, for which the NF-kB reporter was determined as 1.01 ± 0.17.
Take `O=C(Nc1cc2c(cc1Cl)OCCO2)c1cc(Cl)ccc1O`: the NF-kB reporter came out at 0.882 ± 0.068.
Take `Cl.O=C1Cc2cc(CCN3CCN(c4nsc5ccccc45)CC3)c(Cl)cc2N1`: the NF-kB reporter came to 0.0947 ± 0.013.
On to `O=S(=O)(c1ccc(F)cc1)N1CCC(c2nc3ccccc3[nH]2)CC1`, for which the NF-kB reporter came out at 1.19 ± 0.085.
On the same count and under the same terms, under `COc1ccc(C=NNc2nc(-c3ccccc3)cc(-c3ccc(Br)cc3)n2)c(OC)c1` stands 0.918 ± 0.091.
As for `CCc1nc(N)nc(N)c1-c1ccc(Cl)cc1`, the NF-kB reporter is 1.23 ± 0.11.
`Cc1c(F)cc(C(=O)NC2CC2)cc1-c1ccc(C(=O)NCC(C)(C)C)cn1`: the NF-kB reporter stood at 0.825 ± 0.21.
With `COC(=O)C1=C(C)NC(C)=C(C(=O)OC)C1c1ccccc1[N+](=O)[O-]`, the NF-kB reporter is 1.27 ± 0.1.
As for `O=c1[nH]c(=O)n([C@H]2C[C@H](O)[C@@H](CO)O2)cc1I`, the NF-kB reporter amounted to 1.11 ± 0.15.
The same measure, in the same setting: the value for `O=[N+]([O-])c1ccc(C=Nc2sc3c(c2-c2nc4ccccc4s2)CCCC3)cc1` was 0.94 ± 0.059; that for `COc1cc2nc(N3CCN(C(=O)C4COc5ccccc5O4)CC3)nc(N)c2cc1OC.CS(=O)(=O)O` (stereo not given) was 0.103 ± 0.014.
With `O=C(c1ccc(Cl)cc1)c1ccc(N2CCCCC2)c([N+](=O)[O-])c1`, the NF-kB reporter stood at 1 ± 0.17.

Staying with this assay, now noted: modulator concentration 10 µM; agonist: LPS 0.1 ug/mL.
On to `Nc1nc(=O)n([C@@H]2CS[C@H](CO)O2)cc1F`, for which the NF-kB reporter is 1.3 ± 0.46.
The same measure, in the same setting: the value for `C1=C(c2ccccc2)Nc2nnnn2C1c1ccccc1` (stereo not given) was 0.945 ± 0.077; that for `CCN(Cc1ccncc1)C(=O)C(CO)c1ccccc1` (stereo not given) was 0.997 ± 0.11; that for `CCN(CC)c1ccc(C=NNC(=O)c2ccc(O)cc2)c(O)c1` was 1.31 ± 0.089.
`CC(C(=O)O)c1ccc(C(=O)c2cccs2)cc1` (stereo not given): the NF-kB reporter amounted to 1.08 ± 0.24.
Regarding `O=C(Oc1ccc2ccccc2c1)c1ccccc1`, the NF-kB reporter was 1.06 ± 0.11.
Turning to `CN1CCN(C(CNC(=O)c2ccccc2Br)c2ccc(F)cc2)CC1` (stereo not given), the NF-kB reporter is 0.967 ± 0.12.
Turning to `O=C(O)CSCC(=O)NC1CCSC1=O` (stereo not given), the NF-kB reporter worked out at 0.898 ± 0.11.
Regarding `COc1ccc(C2CC(=O)C(=Cc3c[nH]c4ccccc34)C(=O)C2)cc1` (stereo not given), the NF-kB reporter turned out to be 1.04 ± 0.11.
Same read-out and setting: the value for `O=C(NC(=S)Nc1ccccc1C(F)(F)F)c1cccc(I)c1` was 0.989 ± 0.076; that for `CC(=O)N1CCC(C(=O)NCc2cccnc2-c2cnn(C)c2)CC1` was 1.06 ± 0.11; that for `Nc1cccc(O)c1` was 1.08 ± 0.069.
The same measure, in the same setting: the value for `Cc1cccc(C(=O)N2N=C(c3ccccc3)CC2(O)C(F)(F)F)c1` (stereo not given) was 1.13 ± 0.062.
In the case of `O=C(O[C@H]1C[C@H]2CC3C[C@@H](C1)N2CC3=O)c1c[nH]c2ccccc12`, the NF-kB reporter came to 0.598 ± 0.1.
With `CC1=NN(c2ccc(C(=O)O)cc2)C(=O)C1=Cc1ccc(-c2cc(C)c(C)cc2[N+](=O)[O-])o1`, the NF-kB reporter was 0.969 ± 0.076.
As for `Cl.Cl.Fc1ccc(C(c2ccc(F)cc2)N2CCN(CC=Cc3ccccc3)CC2)cc1`, the NF-kB reporter came out at 0.999 ± 0.065.
Still for that read-out and setting: under `Cc1ccc(C(=O)NC(=Cc2ccccc2)C(=O)NCCCn2ccnc2)cc1` stands 1.03 ± 0.069; under `Cc1cc(C(=O)N2CCC(Oc3cccc4cccnc34)CC2)n(C)n1`, 1.08 ± 0.054.
Regarding `COc1cc2ccc(=O)oc2cc1O`, the NF-kB reporter worked out at 0.862 ± 0.062.
As to `COc1ccc(C(=O)Nc2cc(C)nc3c(C)cc(C)cc23)cc1OC`, the NF-kB reporter worked out at 0.948 ± 0.054.
For `O=c1n(CCNS(=O)(=O)Cc2ccccc2)nc(C2CC2)n1-c1ccccc1`, the NF-kB reporter was 1.08 ± 0.09.
As to `O=[N+]([O-])c1ccc(OCC(O)CN2CCN(c3ccccc3)CC2)cc1` (stereo not given), the NF-kB reporter came out at 1.02 ± 0.059.
Turning to `CCc1ccccc1Nc1nc(-c2sc(NC(C)=O)nc2C)cs1`, the NF-kB reporter worked out at 0.555 ± 0.052.
Turning to `COc1cc2c(cc1Cc1cccc(Cl)c1F)c(=O)c(C(=O)O)cn2[C@H](CO)C(C)C`, the NF-kB reporter stood at 1.04 ± 0.27.
Same read-out and setting: the value for `NC(=O)c1ncn(C2OC(CO)C(O)C2O)c1O` (stereo not given) was 0.895 ± 0.088.
Turning to `CCOC(=O)C1=C(C)NC(C)=C(C(=O)OC)C1c1ccc(C)cc1` (stereo not given), the NF-kB reporter is 0.743 ± 0.062.
`CN1CCN(C2=C(Cl)C(=O)N(c3ccc(Cl)c(Cl)c3)C2=O)CC1`: the NF-kB reporter was 1.01 ± 0.091.
The same measure, in the same setting: under `CCC1(C)CC(CCN)(c2ccc(C)cc2)CCO1` (stereo not given) stands 1.02 ± 0.08; under `Cc1ccc(NC(Nc2ccc(C)cc2)=C(C(Cl)=C(Cl)Cl)[N+](=O)[O-])cc1`, 0.881 ± 0.07.
For `O=C(Nc1cc2c(cc1Cl)OCCO2)c1cc(Cl)ccc1O`, the NF-kB reporter was 0.902 ± 0.077.
Take `Cl.O=C1Cc2cc(CCN3CCN(c4nsc5ccccc45)CC3)c(Cl)cc2N1`: the NF-kB reporter stood at 1.06 ± 0.24.
For `O=S(=O)(c1ccc(F)cc1)N1CCC(c2nc3ccccc3[nH]2)CC1`, the NF-kB reporter stood at 1.08 ± 0.082.
In the case of `COc1ccc(C=NNc2nc(-c3ccccc3)cc(-c3ccc(Br)cc3)n2)c(OC)c1`, the NF-kB reporter was 0.94 ± 0.1.
Take `CCc1nc(N)nc(N)c1-c1ccc(Cl)cc1`: the NF-kB reporter came out at 1.07 ± 0.054.
Same read-out and setting: under `Cc1c(F)cc(C(=O)NC2CC2)cc1-c1ccc(C(=O)NCC(C)(C)C)cn1` stands 0.994 ± 0.05; under `COC(=O)C1=C(C)NC(C)=C(C(=O)OC)C1c1ccccc1[N+](=O)[O-]`, 1.33 ± 0.073.
In the case of `O=c1[nH]c(=O)n([C@H]2C[C@H](O)[C@@H](CO)O2)cc1I`, the NF-kB reporter stood at 0.928 ± 0.058.
Turning to `O=[N+]([O-])c1ccc(C=Nc2sc3c(c2-c2nc4ccccc4s2)CCCC3)cc1`, the NF-kB reporter amounted to 0.955 ± 0.059.
Take `COc1cc2nc(N3CCN(C(=O)C4COc5ccccc5O4)CC3)nc(N)c2cc1OC.CS(=O)(=O)O` (stereo not given): the NF-kB reporter stood at 1.29 ± 0.2.
Take `O=C(c1ccc(Cl)cc1)c1ccc(N2CCCCC2)c([N+](=O)[O-])c1`: the NF-kB reporter was found to be 1.11 ± 0.15.

Source of the values: the supplement of paper PMC10646978.
